Screens: PubChem, National Center for Advancing Translational Sciences (NCATS)
This is a sample that favours compounds with a hit; in the whole collection about 11% have one here.
HCV inhibitor = HCV inhibition; Huh7.5.1 HCVcc-Cre infection, luciferase reporter, 44 h; Potency, µM (highest dose often 41.8 µM), usual class: inhibitors; 3.4% of 340,000 active
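Cells (1,000/well) were plated 4 h before compound, then infected with HCVcc-Cre virus (~0.5 moi). After 44 h further culture, infection was read as luciferase luminescence following a 15 min substrate incubation at room temperature.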
Pf growth 96h = P. falciparum growth inhibition at 96 hour, primary screen for plastid delayed-death inhibitors | P. falciparum luciferase reporter growth, 96 h | AID 504834 | Potency, µM (highest dose often 28.7 µM), actives largely listed as inhibitors | 6.9% of 320,000 active
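Plates of compound plus infected erythrocytes (2% hematocrit, 0.05% parasitemia final) incubate 96 hours, 37 C, 5% CO2. Detection reagent added; reduced luminescence from the parasites' luciferase reporter flags inhibition.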
AMA1 RON2 block = AMA1-RON2 (P. falciparum) interaction inhibition. AlphaScreen AMA1-biotinylated RON2 peptide binding. AID 720542. Potency, µM (top dose mostly 58.2 µM), usual class: inhibitors. 0.2% of 360,000 active; further: nearly all actives have a fitted effect of over 45% in size
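AMA1 (3D7) with his tag at 25 nM final met compounds first, then biotinylated RON2 peptide at 25 nM; detection used donor plus acceptor beads, 10 µg/mL apiece, read by AlphaScreen after 30 min at room temperature.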
Pf growth 48h = P. falciparum growth inhibition at 48 hours (one generation). AID 504832. P. falciparum luciferase growth in erythrocytes, 48 h. 5.9% of 310,000 active. Potency, µM (top dose mostly 28.7 µM), hits mostly inhibitors
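In quantitative HTS format, infected erythrocytes bearing luciferase-reporter parasites were treated for a single generation at 37 C. Luminescence after adding detection reagent served as the growth measure.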
Of the large screens only hits and unclear results are named; the others gave an inactive call. The call rests on the fitted dose curve; in most records, active means well fitted curve in the direction sought with a large enough effect; inconclusive means small, poorly fitted or top-dose-only effect, or another doubt; inactive means no such curve, though single readings can be large; an effect the other way counts as inactive or inconclusive.

O=C(NC(Cc1ccccc1)c1ccc2c(c1)OCCCO2)c1ccc(F)cc1 (stereo not given)	HCV inhibitor inconclusive, Pf growth 96h 9.3µM (no result: Pf growth 48h)
Cc1cc(C)cc(N(CC(=O)NC2CCCC2)C(=O)CCC(=O)Nc2nc(C)cs2)c1	HCV inhibitor inconclusive, Pf growth 48h inconclusive
CCCc1nc(SCC(=O)N2CCc3ccccc32)c2c(=O)n(C)c(=O)n(C)c2n1	none (no result: AMA1 RON2 block)
CCOC(=O)C1=C(C)NC(C)=C(C(=O)OCC)C1C(=O)OCC(=O)NC(C)c1ccccc1 (stereo not given)	HCV inhibitor inconclusive, Pf growth 96h 13.1µM, Pf growth 48h inconclusive
COc1ccc([C@H]2C[C@H](O)[C@@H](n3cc(COC(=O)c4ccccc4)nn3)CN2CC2CCCCC2)cc1	none (no result: HCV inhibitor, Pf growth 96h, Pf growth 48h)
O=C(c1ccc(-c2ccc([N+](=O)[O-])cc2)o1)N1CCCC(C(F)(F)F)C1 (stereo not given)	HCV inhibitor inconclusive, Pf growth 48h 9.28µM
COc1ccc(S(=O)(=O)N(C)C[C@@H]2OCCCC[C@@H](C)Oc3ccc(NS(=O)(=O)c4cccs4)cc3C(=O)N([C@H](C)CO)C[C@@H]2C)cc1	none (no result: HCV inhibitor, Pf growth 96h, Pf growth 48h)
COCCN(CCOC)c1nc(-c2ccc(C)cc2)nc2ccccc12	Pf growth 96h inconclusive
O=C(COc1ccc(Br)cc1CNCCc1ccccc1)NCc1ccccc1	HCV inhibitor inconclusive, Pf growth 96h inconclusive, Pf growth 48h inconclusive
Cc1ncc(C[n+]2csc(CCOC(=O)C34CC5CC(CC(C5)C3)C4)c2C)c(N)n1	none
CC(C)(C)NC(=O)c1cccc(NC(=O)c2ccc(NC(=O)c3ccco3)cc2)c1	HCV inhibitor 2.51µM
COCCN1C(=O)COc2ccccc2C1C(=O)Nc1c(C)cccc1C (stereo not given)	none (no result: HCV inhibitor, Pf growth 96h, Pf growth 48h)
N=c1c(C(=O)NC2CCCCC2)cc2c(=O)n3ccccc3nc2n1Cc1ccc(F)cc1	Pf growth 96h inconclusive, Pf growth 48h 2.1µM
CCOC(=O)/C=C/C(=O)OCC(=O)Nc1ccc(Cl)cc1Cl	none
CC1CCCCN1S(=O)(=O)c1ccc(C(=O)Nc2ccccc2-c2nc3ccccc3s2)cc1 (stereo not given)	none
COc1ccc(C)cc1-n1c(C)cc(C=O)c1C	HCV inhibitor inconclusive, Pf growth 48h inconclusive
C/C=C/C=C/C(=O)[C@@H]1[C@@H]([C@]2(C)OC(=O)C(C)=C2O)[C@H]2/C(=C(O)/C=C/C=C/C)C(=O)[C@]1(C)C(=O)C2(C)O (stereo not given in full)	Pf growth 96h 7.4µM
COCC1CCCN(Cc2cn(Cc3ccccc3)nc2-c2cc3ccccc3o2)C1 (stereo not given)	HCV inhibitor inconclusive, Pf growth 48h inconclusive
COc1cccc(NS(=O)(=O)c2cc3c(cc2C)N(C(C)=O)CCO3)c1	Pf growth 96h inconclusive
c1ccc(Cn2nnc3c(N4CCC5(CC4)OCCO5)ncnc32)cc1	HCV inhibitor inconclusive, Pf growth 96h 12µM, AMA1 RON2 block inconclusive
Cc1ccc(-c2cc(C(=O)NN3CCOCC3)c3cc(Br)ccc3n2)o1	Pf growth 96h 5.2µM
Cc1cc(C)cc(NS(=O)(=O)c2c(C)[nH]c(=O)[nH]c2=O)c1	Pf growth 96h 2.08µM
CCCS(=O)(=O)N1CCN(C2CCC(C)CC2)CC1 (stereo not given)	Pf growth 96h 10µM
Cc1ccc(-c2csc(NC(=O)c3ccc(C)o3)n2)cc1	HCV inhibitor inconclusive
CCOc1ccccc1NC(=O)CCC(=O)Nc1nnc(C2CCCCC2)s1	Pf growth 96h inconclusive
CCOc1ccc2nc(NC(=O)CSc3nc4c(c(=O)n(C)c(=O)n4C)n3C(C)C)sc2c1	HCV inhibitor inconclusive, Pf growth 96h 12µM
CCc1cccc(NC(=O)Cn2c(=O)n(CCC(=O)NCC3CCCO3)c(=O)c3cc(OC)c(OC)cc32)c1 (stereo not given)	HCV inhibitor inconclusive
CCOc1ccc(CCN2C(=O)C(=O)N([C@@H](Cc3ccccc3)CN3CCC[C@H]3CN3C(=O)C(=O)NC[C@@H]3Cc3ccccc3)C[C@@H]2Cc2ccccc2)cc1	none (no result: HCV inhibitor, Pf growth 96h, Pf growth 48h)
CCN(c1ccccc1)S(=O)(=O)c1ccc(C(=O)Nc2cccc(NC(C)=O)c2)cc1	none (no result: Pf growth 96h, Pf growth 48h)
CCOC(=O)Cc1csc(NC(=O)c2ccc(C)c(S(=O)(=O)N3CCOCC3)c2)n1	HCV inhibitor inconclusive, Pf growth 96h inconclusive
Cc1ccc(/C=C2/C(=O)C3(C)CCC2C3(C)C)cc1 (stereo not given)	none (no result: HCV inhibitor, AMA1 RON2 block)
COc1cc(C2C3=C(CCCC3=O)Nc3[nH]n(-c4ccccc4)c(=O)c32)ccc1O (stereo not given)	HCV inhibitor inconclusive, Pf growth 96h inconclusive, Pf growth 48h 5.2µM
O=C(CCc1ccc(S(=O)(=O)NCc2ccccc2)cc1)NCC1CCCO1 (stereo not given)	none
COc1ccc(C(=O)Nc2ccc(Cl)cc2C(=O)NCc2ccco2)cc1OC	HCV inhibitor inconclusive, Pf growth 48h 10µM
Cc1cccc(CSC(=N)N)c1	none
COc1ccc(NC(=O)c2cc(C3CCCCN3C(=O)CCCc3ccccc3)on2)c(C)c1 (stereo not given)	none (no result: HCV inhibitor, Pf growth 96h, Pf growth 48h)
CCC(C(=O)Nc1cc(C(=O)Nc2cc(C)ccn2)ccc1Cl)c1ccccc1 (stereo not given)	Pf growth 96h 8.3µM, Pf growth 48h 8.3µM
Cc1nc(C)c(C(=O)NNS(=O)(=O)c2ccc3ccccc3c2)s1	HCV inhibitor 13µM
CC(C)OC(=O)c1c(N)n(Cc2ccco2)c2nc3ccccc3nc12	none
O=C1[C@H]2[C@@H](c3ccc(F)cc3)N3C(=O)N(c4cccc(Cl)c4)C(=O)[C@@]3(Cc3ccc(Cl)cc3)[C@H]2C(=O)N1C1CCCCC1	Pf growth 96h 5.22µM, Pf growth 48h 4.65µM
OC(CNCCc1ccc(C(F)(F)F)cc1)COC(c1ccccc1)c1ccccc1 (stereo not given)	HCV inhibitor inconclusive, Pf growth 96h 3.7µM (no result: Pf growth 48h)
Cc1ccc2c(c1)N(C(=O)CCC(=O)NCc1cccnc1)CC(C)O2 (stereo not given)	Pf growth 96h 13.1µM
CC(C)CCNC(=O)C1CC(c2ccccc2C(F)(F)F)=NO1 (stereo not given)	none
NC(=O)c1cccnc1Oc1ccccc1	none
O=C(c1ccco1)N1CCN(CCCCOc2cccc3ccccc23)CC1	Pf growth 96h inconclusive, Pf growth 48h inconclusive
Cc1ccc(Nc2nc(N)nc(CN3CCN(Cc4ccc5c(c4)OCO5)CC3)n2)cc1Cl	HCV inhibitor 31.6µM, Pf growth 48h inconclusive
S=C(NCc1cccnc1)NCc1cccnc1	Pf growth 96h 10µM
O=C(O)C(Cc1cccs1)c1cccs1 (stereo not given)	none (no result: Pf growth 96h, Pf growth 48h)
CC12C(=O)N(c3nccs3)C(=O)C1(C)C1CCC2O1 (stereo not given)	none (no result: Pf growth 96h, Pf growth 48h)
O=C(Nc1ccccc1-c1nc2ccccc2[nH]1)c1ccc(N2C(=O)CCC2=O)cc1	HCV inhibitor 10µM, Pf growth 96h inconclusive, Pf growth 48h inconclusive
OCCOCCNc1ncnc2c1cnn2-c1ccccc1	Pf growth 48h 1.3µM
Cc1ccc(-n2nnnc2CNC(=O)c2ccc([N+](=O)[O-])o2)cc1C	HCV inhibitor 22.4µM, Pf growth 96h inconclusive, Pf growth 48h inconclusive
Cc1ccc(C(=O)NCc2ccccc2CN2CCCC2)cc1S(=O)(=O)N1CCOCC1	Pf growth 96h inconclusive, Pf growth 48h inconclusive
CCOC(=O)NN1C(=O)c2ccccc2NC1c1ccccn1 (stereo not given)	Pf growth 96h 10µM
OCC1(Cc2ccccc2Cl)CCN(C/C=C/c2ccccc2)CC1	HCV inhibitor inconclusive, Pf growth 48h 11.7µM
Cc1sc[n+](CC(=O)c2ccc(Br)cc2)c1C	none
Cc1ccc(-c2cc(C(=O)N/N=C/c3ccc([N+](=O)[O-])o3)c3ccccc3n2)o1	HCV inhibitor 11µM, Pf growth 96h 3.3µM
COc1ccc(NC(=O)N(C)C[C@H]2Oc3ccc(NC(=O)NC4CCCCC4)cc3C(=O)N([C@H](C)CO)C[C@@H]2C)cc1	none (no result: Pf growth 96h, Pf growth 48h)
